Experimental data: PubChem BioAssay (NCI)
About 79,000 compounds went through this panel and 15% of them were active in at least one assay; those are over-represented in the sample as a whole. The source made the active and inactive calls. No stated cut-off is given here; in the data, active means growth inhibition above about 70%; inactive means the rest.

Assays:
[1] = NCI Yeast Anticancer Drug Screen. Data for the rad52 strain (AID 147);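 further: 0% = growth of vehicle-treated control cultures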; details: S. cerevisiae rad52 mutant growth inhibition, active compounds read high
Procedure, shortened: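 Inhibition of yeast growth, referenced to vehicle controls, was the measured output for a strain with defective DNA damage repair.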

[2] = NCI Yeast Anticancer Drug Screen. Data for the rad50EPP+ strain (AID 151);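 further: 0% = growth of vehicle-treated control cultures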; details: S. cerevisiae rad50 mutant strain, active compounds read high
Procedure, shortened: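 Genetically defined yeast (rad50EPP+, DNA damage repair alteration) is grown with compound, and inhibition of growth is expressed relative to vehicle-treated controls.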

[3] = NCI Yeast Anticancer Drug Screen. Data for the mgt1 strain (AID 153); details: S. cerevisiae mgt1 mutant growth inhibition, active compounds read high
Procedure, shortened: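 In the mgt1 strain, test compounds were added and growth inhibition was determined relative to vehicle-treated controls.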

[4] = NCI Yeast Anticancer Drug Screen. Data for the rad50 strain (AID 155);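 further: 0% = growth of vehicle-only cultures of the same strain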; details: S. cerevisiae rad50 strain growth inhibition, active compounds read high
Procedure, shortened: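 Yeast carrying a defined DNA repair defect were exposed to test compounds, and growth was compared with vehicle-treated controls to give percent inhibition.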

[5] = NCI Yeast Anticancer Drug Screen. Data for the mec2-1 strain (AID 157); details: S. cerevisiae mec2-1 strain, active compounds read high
Procedure, shortened: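 Each compound was tested on mec2-1 yeast, a strain altered in DNA damage repair or cell cycle control. Growth inhibition is reported relative to vehicle.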

[6] = NCI Yeast Anticancer Drug Screen. Data for the rad14 strain (AID 159);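 further: 0% = growth of vehicle-treated control cultures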; details: S. cerevisiae rad14 strain growth inhibition, active compounds read high
Procedure, shortened: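 Yeast cells carrying a defined DNA-repair defect were exposed to compounds, and growth inhibition was calculated relative to vehicle-treated control cultures.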

[7] = NCI Yeast Anticancer Drug Screen. Data for the sgs1 mgt1 strain (AID 161);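 further: 0% = growth of cultures given vehicle only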; details: S. cerevisiae sgs1 mgt1 strain, active compounds read high
Procedure, shortened: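 Mutant yeast exposed to compound; growth scored against vehicle-only wells.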

[8] = NCI Yeast Anticancer Drug Screen. Data for the cln2 rad14 strain (AID 165);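 further: 0% = growth equal to vehicle treated cultures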; details: S. cerevisiae cln2 rad14 strain, active compounds read high
Procedure, shortened: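 Test compounds were added to cln2 rad14 yeast cultures; inhibition of growth was then determined by comparison with vehicle treatment.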

[9] = NCI Yeast Anticancer Drug Screen. Data for the bub3 strain (AID 167); details: S. cerevisiae bub3 mutant strain, active compounds read high
Procedure, shortened: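 Compounds were applied to a genetically altered yeast strain carrying a cell-cycle control defect. Growth inhibition was scored against vehicle-treated controls.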

[10] = NCI Yeast Anticancer Drug Screen. Data for the wt2 strain (AID 169);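 further: 0% = growth of vehicle-treated yeast cultures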; details: S. cerevisiae wt2 strain growth inhibition, active compounds read high
Procedure, shortened: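 The panel's yeast strains carry defined changes in DNA repair or cell cycle genes. Each strain is grown with compound, and growth loss is scored relative to vehicle.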

[11] = NCI Yeast Anticancer Drug Screen. Data for the mlh1 strain (AID 171);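 further: 0% = growth of vehicle-treated control cultures of the same strain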; details: S. cerevisiae mlh1 strain growth inhibition, active compounds read high
Procedure, shortened: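 Inhibition values reflect reduced yeast growth in the presence of compound, referenced to vehicle controls, using a strain chosen for its alteration in DNA repair or cell cycle control.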

[12] = NCI Yeast Anticancer Drug Screen. Data for the sgs1 strain (AID 173);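 further: 0% = growth of vehicle-only control cultures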; details: S. cerevisiae sgs1 mutant, active compounds read high
Procedure, shortened: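 Vehicle-treated cultures served as reference for growth inhibition of a yeast strain altered in DNA damage repair or cell cycle control after compound exposure.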

[13] = NCI Yeast Anticancer Drug Screen. Data for the mlh1 rad18 strain (AID 175); details: S. cerevisiae mlh1 rad18 strain growth inhibition, active compounds read high
Procedure, shortened: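 Inhibition values reflect reduced growth of mutant yeast versus vehicle-treated controls following compound exposure; the mutations affect DNA damage repair.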

[14] = NCI Yeast Anticancer Drug Screen. Data for the rad18 strain (AID 177); details: S. cerevisiae rad18 mutant growth inhibition, active compounds read high
Procedure, shortened: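 Steps: expose repair-mutant yeast to compound; measure growth; express as inhibition relative to vehicle control.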

[15] = NCI Yeast Anticancer Drug Screen. Data for the wt1 strain (AID 149);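 further: 0% = growth of vehicle-treated wt1 cultures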; details: S. cerevisiae wt1 strain (SPY 50644) growth inhibition, active compounds read high
Procedure, shortened: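 Yeast wt1 strain exposed to compounds; growth inhibition measured relative to vehicle-treated controls.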

[16] = NCI Yeast Anticancer Drug Screen. Data for the CLN2oe strain (AID 163);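 further: 0% = growth of vehicle-only control cultures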; details: S. cerevisiae CLN2oe strain, active compounds read high
Procedure, shortened: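 First, the altered yeast strain was treated with each compound; second, its growth was measured; finally, inhibition was derived by comparison with vehicle controls.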

[17] = at 5.0 µM (retest, dose inferred, filed as 0.5)
[18] = at 50.0 µM (retest, dose inferred, filed as 5.0)

Measured: growth inhibition

N/C(=N\OC(=O)NC(Cl)=C(Cl)Cl)c1cc(C(F)(F)F)cc(C(F)(F)F)c1
active: [1]; at 100.0 µM 98% | [3]; at 33.0 µM 74% | [3]; at 100.0 µM 97% | [4]; at 50.0 µM 89% | [4]; at 100.0 µM 97% | [5]; at 50.0 µM 89.3% | [5]; at 100.0 µM 95% | [6]; at 100.0 µM 96% | [7]; [18] 95% | [7]; at 50.0 µM 89.4% | [8]; [18] 94% | [8]; at 50.0 µM 89% | [9]; [18] 91% | [9]; at 50.0 µM 89.9% | [9]; at 100.0 µM 96% | [10]; at 100.0 µM 96% | [11]; at 100.0 µM 97% | [12]; at 100.0 µM 97% | [13]; at 50.0 µM 88% | [14]; at 33.0 µM 72% | [14]; at 100.0 µM 97%
inactive: [1]; at 1.2 µM -14% | [1]; at 3.7 µM -11% | [1]; at 11.0 µM -2% | [1]; at 33.0 µM 64% | [2]; at 1.2 µM -30% | [2]; at 3.7 µM -48% | [2]; at 11.0 µM -43% | [2]; at 33.0 µM -35% | [2]; at 100.0 µM 17% | [3]; at 1.2 µM -23% | [3]; at 3.7 µM 7% | [3]; at 11.0 µM 6% | [4]; at 1.2 µM -10% | [4]; at 3.7 µM -20% | [4]; [17] 34% | [4]; at 11.0 µM 6% | [4]; at 33.0 µM 59% | [4]; [18] 54% | [5]; at 1.2 µM -33% | [5]; at 3.7 µM -61% | [5]; [17] 36% | [5]; at 11.0 µM -32% | [5]; at 33.0 µM 33% | [5]; [18] 58% | [6]; at 1.2 µM -53% | [6]; at 3.7 µM -36% | [6]; at 11.0 µM -48% | [6]; at 33.0 µM 18% | [7]; [17] -1% | [8]; [17] 45% | [9]; at 1.2 µM -23% | [9]; at 3.7 µM -9% | [9]; [17] 34% | [9]; at 11.0 µM -30% | [9]; at 33.0 µM 23% | [10]; at 1.2 µM -43% | [10]; at 3.7 µM -32% | [10]; at 11.0 µM -36% | [10]; at 33.0 µM 38% | [11]; at 1.2 µM -27% | [11]; at 3.7 µM -11% | [11]; at 11.0 µM -14% | [11]; at 33.0 µM 57% | [12]; at 1.2 µM -22% | [12]; at 3.7 µM -16% | [12]; at 11.0 µM -9% | [12]; at 33.0 µM 68% | [13]; [17] 42% | [13]; [18] 67% | [14]; at 1.2 µM -20% | [14]; at 3.7 µM -21% | [14]; at 11.0 µM -2%

COc1ccccc1/C=C1\Sc2scc(-c3cccc([N+](=O)[O-])c3)[n+]2C1=O
active: [15]; at 3.7 µM 91% | [15]; at 11.0 µM 99% | [15]; at 33.0 µM 98% | [15]; at 100.0 µM 94% | [2]; at 3.7 µM 80% | [2]; at 11.0 µM 95% | [2]; at 33.0 µM 96% | [2]; at 100.0 µM 88% | [3]; at 3.7 µM 98% | [3]; at 11.0 µM 99% | [3]; at 33.0 µM 94% | [3]; at 100.0 µM 91% | [4]; at 3.7 µM 93% | [4]; at 11.0 µM 98% | [4]; at 33.0 µM 92% | [4]; [18] 96% | [4]; at 50.0 µM 85.7% | [4]; at 100.0 µM 91% | [5]; at 3.7 µM 98% | [5]; at 11.0 µM 99% | [5]; at 33.0 µM 96% | [5]; [18] 96% | [5]; at 50.0 µM 89.1% | [5]; at 100.0 µM 90% | [6]; at 3.7 µM 90% | [6]; at 11.0 µM 99% | [6]; at 33.0 µM 97% | [6]; at 100.0 µM 94% | [7]; [18] 98% | [7]; at 50.0 µM 89.3% | [16]; at 3.7 µM 82% | [16]; at 11.0 µM 99% | [16]; at 33.0 µM 97% | [16]; at 100.0 µM 95% | [8]; [18] 96% | [8]; at 50.0 µM 87.6% | [9]; at 1.2 µM 70% | [9]; at 3.7 µM 96% | [9]; [17] 92% | [9]; at 11.0 µM 99% | [9]; at 33.0 µM 95% | [9]; [18] 95% | [9]; at 50.0 µM 83.8% | [9]; at 100.0 µM 84% | [10]; at 11.0 µM 98% | [10]; at 33.0 µM 98% | [10]; at 100.0 µM 95% | [11]; at 3.7 µM 89% | [11]; at 11.0 µM 99% | [11]; at 33.0 µM 97% | [11]; at 100.0 µM 90% | [12]; at 3.7 µM 89% | [12]; at 11.0 µM 99% | [12]; at 33.0 µM 97% | [12]; at 100.0 µM 90% | [14]; at 3.7 µM 82% | [14]; at 11.0 µM 98% | [14]; at 33.0 µM 96% | [14]; at 100.0 µM 93%
inactive: [15]; at 1.2 µM 33% | [2]; at 1.2 µM 11% | [3]; at 1.2 µM 63% | [4]; at 1.2 µM 47% | [4]; [17] 12% | [5]; at 1.2 µM 67% | [5]; [17] 16% | [6]; at 1.2 µM 28% | [7]; [17] 46% | [16]; at 1.2 µM 46% | [8]; [17] 15% | [10]; at 1.2 µM 18% | [10]; at 3.7 µM 59% | [11]; at 1.2 µM 34% | [12]; at 1.2 µM 34% | [14]; at 1.2 µM 14%

O=C1C2C(C(=O)N1c1ccc(OCc3ccccc3)cc1)C1c3ccccc3C2C2CCCCN21 (stereo not drawn)
active: [3]; at 100.0 µM 95% | [4]; at 50.0 µM 80.8% | [4]; at 100.0 µM 94% | [5]; at 100.0 µM 93%
inactive: [2]; at 1.2 µM -1% | [2]; at 3.7 µM 4% | [2]; at 11.0 µM 0% | [2]; at 33.0 µM 1% | [2]; at 100.0 µM 6% | [3]; at 1.2 µM 4% | [3]; at 3.7 µM 4% | [3]; at 11.0 µM -11% | [3]; at 33.0 µM 2% | [4]; at 1.2 µM 3% | [4]; at 3.7 µM 11% | [4]; [17] 3% | [4]; at 11.0 µM 13% | [4]; at 33.0 µM 41% | [4]; [18] 50% | [5]; at 1.2 µM -7% | [5]; at 3.7 µM -6% | [5]; [17] -5% | [5]; at 11.0 µM -6% | [5]; at 33.0 µM 2% | [5]; [18] 19% | [5]; at 50.0 µM -8.75% | [6]; at 1.2 µM -2% | [6]; at 3.7 µM 3% | [6]; at 11.0 µM 4% | [6]; at 33.0 µM 35%
